Records with an inconclusive call do not appear. A number with no mark means an inactive call. Calls of active or inactive are those of the source. Calls follow the shape of the dose curve; as a rule, active = well fitted inhibition curve with a large enough effect; inconclusive = small, poorly fitted or top-dose-only effect; inactive = flat fitted curve, though single readings scatter.
What follows are compounds tested against Calcium and integrin-binding protein 1 (Homo sapiens) (UniProt Q99828) (assay: Primary qHTS for Identification of Calcium Integrin Binding Protein 1 (CIB1) Competitor (AID 1508620; also: top concentration of the series differs between compounds)). Conditions: CIB1-GST / FITC-alphaIIb peptide fluorescence polarization; series mostly up to 57.7 µM; activity change, negative = inhibition: at the top concentration.
How it was run: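 Fluorescence polarization competition: GST-tagged CIB1 (1 uM final) preincubated with compound 15 min at room temperature, then FITC-labelled alphaIIb peptide (100 nM final) added. After 15 min at room temperature, polarization read at Ex 480/Em 540.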
% is scaled to controls: 0 for no effect and ±100 for the full control effect.

Calcium and integrin-binding protein 1 (Homo sapiens), sequence (Q99828 whole entry, looked up): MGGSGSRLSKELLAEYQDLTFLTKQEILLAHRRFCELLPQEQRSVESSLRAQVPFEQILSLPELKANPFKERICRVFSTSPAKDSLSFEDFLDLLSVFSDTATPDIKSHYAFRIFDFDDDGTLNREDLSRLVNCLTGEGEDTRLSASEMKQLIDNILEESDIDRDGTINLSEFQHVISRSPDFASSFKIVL

Structure (SMILES) | activity change, negative = inhibition | Potency
CC(=O)NC(CCC(=O)O)C(=O)NCCc1ccc(O)cc1 (centres undefined) | -3.27% [at 114 µM] | 
CC1CCCC2OC2C(=O)c2c(O)cc(O)cc2CC(=O)O1 (centres undefined) | 0.49% [at 114 µM] | 
CC1CCC2(NC1)OC1C(=O)C3C4CCC5CC(O[C@@H]6O[C@H](CO)[C@@H](O)[C@H](O)[C@H]6O[C@@H]6O[C@@H](C)[C@H](O)[C@@H](O)[C@H]6O)CCC5(C)C4CCC3(C)C1C2C (some centres undefined) | 0.761% [at 30.2 µM] | 
C=C1C2=CC(O)C(C)C1(C)CC/C(C)=C/CCC1(C)OC1C2=O (centres undefined) | 3.11% | 
CC(O)(CC(=O)O)CC(=O)O[C@@H]1[C@@H](O)[C@H](OCCc2ccccc2)O[C@H](CO)[C@H]1O (some centres undefined) | 4.23% | 
Cc1c(CN(C)C(=O)/C=C/c2cnc3c(c2)CCC(=O)N3)oc2ccccc12 | 2.58% [at 114 µM] | 
CCCC(N[C@@H](C)C(=O)N1[C@H](C(=O)O)C[C@@H]2CCCC[C@@H]21)C(=O)OCC (some centres undefined) | 4.98% [at 114 µM] | 
C=C1C2(CCC(=O)OC2(C)C)CC(OC(=O)/C(C)=C/C)C2(C)C13OC14C(=O)OC(C)(C(=O)C12C(=O)OC4C)C3OC(C)=O (centres undefined) | 2.34% [at 30.2 µM] | 
C/C=C/C=C/C=C/C(=O)O[C@@H]1C=C(CO)C(O)(C(=O)O)[C@@]2(C)CCCC(C)(C)[C@H]12 (some centres undefined) | 5.51% | 
C=C1CC23CCC4[C@@](C)(CCC[C@@]4(C)C(=O)O)C2CCC1C3 (some centres undefined) | -7.69% [at 114 µM] | 
O=C(/C=C/c1ccc(O)cc1)OCC1=CC2OC(=O)C3=CO[C@@H](O[C@@H]4O[C@H](CO)[C@@H](O)[C@H](O)[C@H]4O)[C@H]1[C@@H]32 (some centres undefined) | -0.472% | 
C#C[C@]1(O)CC[C@H]2[C@@H]3CCC4=C/C(=N/O)CC[C@@H]4[C@H]3CC[C@@]21CC | 0.949% [at 114 µM] | 
C=C1CC[C@H]2[C@@](C)(CCC[C@@]2(C)C(=O)O)[C@@H]1CCC(C)CCO (some centres undefined) | -0.143% | 
C=C1CC/C=C(/CO)C(=O)C[C@@H]2[C@@H]1CC2(C)C | 1.08% [at 114 µM] | 
O=C(O[C@H]1[C@@H]2C[C@@H]3OC[C@@](O)([C@H]2[C@H](O[C@@H]2O[C@H](CO)[C@@H](O)[C@H](O)[C@H]2O)O3)[C@@H]1O)c1ccccc1 | -2.11% | 
O=C1NC(Cc2ccc(O)cc2)C(=O)N2CCCC12 (centres undefined) | -3.54% [at 114 µM] | 
C[C@]12CCC[C@](C)(C(=O)O)C1CCC13C=C(CO)C(CCC12)C3 (some centres undefined) | 3.6% | 
NS(=O)(=O)NCCNc1nonc1C(=Nc1ccc(F)c(Br)c1)NO |  | inactive
COC(=O)C1(Cc2ccc(O)cc2)OC(=O)C(OC)=C1c1ccc(O)cc1 (centres undefined) | 0.509% | 
COc1c(C)c(OCC=C(C)C)cc2c1C(=O)NC2=O | 0.572% [at 114 µM] | 

Structure (SMILES) | activity change, negative = inhibition | Potency
COc1ccc(C(=O)O[C@H]2CC(C)=CC[C@@]3(C)[C@@H](OC(C)=O)C[C@@](O)(C(C)C)[C@H]23)cc1 | -4.92% | 
C[C@@H]1O[C@@H](O[C@@H]2[C@@H](O)[C@@H](O)[C@H](O[C@@H]3[C@@H](O)[C@@H](O[C@]4(CO)O[C@H](CO)[C@@H](O)[C@@H]4OC(=O)/C=C/c4ccc(O)cc4)O[C@H](CO)[C@H]3OC(=O)/C=C/c3ccc(O)cc3)O[C@H]2C)[C@H](O)[C@H](O)[C@H]1O | 1.94% [at 30.2 µM] | 
CCC1CC2C(C)=CC3CCCCC3C2(C)C2(OC(=O)C(C)(O)OC2=O)O1 (centres undefined) | -1.08% | 
Cc1ncc([N+](=O)[O-])n1CC(O)CN1CCOCC1 (centres undefined) | -4.43% [at 114 µM] | 
CC(=O)NC(C(=O)OC1CCC(C)(C)C2CC=C3C(=O)OCC3(O)C12C)C(C)C (centres undefined) | 2.2% | 
Cn1c(=O)c2nc(/C=C/c3cccc(Cl)c3)n(C)c2n(C)c1=O | 0.519% [at 228 µM] | 
Cc1cccc(-c2[nH]c(CNc3ccccc3F)nc2-c2ccc3ncnn3c2)n1 | -5.2% [at 114 µM] | 
C[C@@H]1O[C@@H](O[C@H]2[C@H](O)[C@@H](C(=O)O)O[C@@H](O[C@H]3CC[C@@]4(C)C(CC[C@]5(C)C4CC=C4C6CC(C)(C)CC[C@]6(C(=O)O)CC[C@]45C)C3(C)C)[C@@H]2O[C@@H]2O[C@H](CO)[C@@H](O)[C@H](O)[C@H]2O)[C@H](O)[C@H](O)[C@H]1O (some centres undefined) | 2.54% [at 30.2 µM] | 
COc1cc(/C=C/C(=O)OC2CC3CCC2(C)C3(C)C)ccc1O (centres undefined) | 3.12% | 
COc1ccc(/C=C/C(=O)O[C@@H]2[C@@H](OC(C)=O)[C@@H](OC(C)=O)[C@H](O[C@H]3[C@@H]4C=CO[C@@H](O[C@@H]5O[C@H](CO)[C@@H](O)[C@H](O)[C@H]5O)[C@@H]4[C@@]4(CO)O[C@@H]34)O[C@H]2C)cc1O | 1.12% [at 30.2 µM] | 
CC(C)C(=O)c1cn(CC(=O)COc2ccc(Oc3ccccc3)cc2)c2ccc(C(=O)O)cc12 | 6.11% [at 114 µM] | 
CCOc1nc2cccc(C(=O)O)c2n1Cc1ccc(-c2ccccc2-c2noc(=O)[nH]2)cc1 | -14.5% [at 114 µM] | 
CC1CCC2(O1)C(C)(C)CC(O[C@@H]1O[C@H](CO[C@@H]3OC[C@](O)(CO)[C@H]3O)[C@@H](O)[C@H](O)[C@H]1O)CC2(C)O (some centres undefined) | -1.07% | 
C[C@@H]1O[C@@H](O[C@H]2[C@H](O[C@H]3CC[C@@]4(C)C(CC[C@]5(C)C4CC=C4[C@@H]6CC(C)(C)CC[C@]6(C(=O)O)CC[C@]45C)[C@]3(C)CO)OC[C@H](O)[C@@H]2O)[C@H](O)[C@H](O[C@@H]2OC[C@@H](O)[C@H](O)[C@H]2O)[C@H]1O (some centres undefined) | 0.0572% [at 30.2 µM] | 
C=C1C(=O)OC2/C=C(\C)CC/C=C(\C(=O)O)CC/C=C(\C)CCC12 (centres undefined) | -6.26% | 
CC(CCC1(O)OC2CC3C4CCC5CC(O[C@@H]6O[C@H](CO)[C@@H](O)[C@H](O)[C@H]6O[C@@H]6OC[C@@H](O)[C@H](O)[C@H]6O)C(O)CC5(C)C4CCC3(C)C2C1C)CO[C@@H]1O[C@H](CO)[C@@H](O)[C@H](O)[C@H]1O (some centres undefined) | -0.357% [at 30.2 µM] | 
CC(=O)OC[C@]12[C@H](OC(C)=O)C(=O)[C@@H]3[C@@H](OC(C)=O)[C@@]14O[C@@]3(C)COC(=O)c1cccnc1[C@@H](C)[C@H](C)C(=O)O[C@@H]([C@H](OC(C)=O)[C@@H]2OC(C)=O)[C@]4(C)O | -2.6% [at 30.2 µM] | 
Cc1c(N2C(=O)c3ccc(C(=O)O)cc3C2=O)c(=O)n(-c2ccccc2)n1C | -0.813% [at 114 µM] | 
COC(=O)C12C(=O)C(C)=C(O)C1(C)C(C)=CC1C34CCC(OC3=O)C(C)(C)C4CCC12C (centres undefined) | 4.73% | 
